Bioassay records deposited in PubChem BioAssay by Sanford-Burnham Center for Chemical Genomics.
PABP FP inh = blocks human PABP binding to poly(A) RNA. 290,000 compounds, 1% hits. inhibition, % at 35 µM. fluorescence polarization;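 further: calls also rest on retests at 20 µM and on dose response follow-up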
Target sequence (P11940 whole entry, looked up): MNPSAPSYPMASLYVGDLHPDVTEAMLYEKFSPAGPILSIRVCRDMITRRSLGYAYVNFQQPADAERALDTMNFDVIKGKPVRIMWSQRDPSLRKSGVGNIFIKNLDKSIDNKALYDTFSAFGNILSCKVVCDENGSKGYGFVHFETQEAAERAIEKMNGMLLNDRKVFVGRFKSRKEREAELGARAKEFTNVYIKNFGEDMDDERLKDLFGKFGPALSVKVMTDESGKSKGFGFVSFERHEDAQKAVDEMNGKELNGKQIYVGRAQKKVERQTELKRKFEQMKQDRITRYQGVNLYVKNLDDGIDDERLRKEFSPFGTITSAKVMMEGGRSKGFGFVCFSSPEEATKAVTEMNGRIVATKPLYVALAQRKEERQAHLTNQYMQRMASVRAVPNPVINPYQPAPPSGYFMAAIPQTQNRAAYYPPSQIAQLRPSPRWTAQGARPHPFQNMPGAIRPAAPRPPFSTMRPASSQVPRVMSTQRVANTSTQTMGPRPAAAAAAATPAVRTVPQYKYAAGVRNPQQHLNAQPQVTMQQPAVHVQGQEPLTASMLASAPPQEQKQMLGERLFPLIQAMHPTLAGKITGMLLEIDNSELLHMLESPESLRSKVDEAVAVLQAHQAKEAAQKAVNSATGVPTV
eIF4H inh = inhibitors of RNA binding by human eIF4H | Q15056 | AID 2012 | inhibition, % at 35 µM | 290,000 compounds, 0.94% hits | eIF4H fluorescence polarization binding assay;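 further: calls also rest on retests at 20 µM and on dose response follow-up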
CRFBP-R2 block = CRF-BP/CRF-R2 complex antagonism. 350,000 compounds, 0.59% hits. inhibition, % at 11.8 µM. HEK293 CRF-R2/CRF-BP, CRF-induced calcium fluorescence;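 active means inhibition of the ligand-induced calcium signal above about 50% at the single tested concentration, limit read from the data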
PHOSPHO1 inh = inhibitors of human PHOSPHO1 phosphatase | 290,000 compounds, 1.1% hits | recombinant PHOSPHO1, absorbance phosphatase assay | inhibition, % at 13.3 µM | Q8TCT1 | AID 1565; in the data active means inhibition above about 60%
MLLE-PAM2 inh = blocks PAM2 peptide binding to the PABP1 MLLE domain | 360,000 compounds, 0.36% hits | inhibition, % at 20 µM | AID 588489 | GST-MLLE / FITC-PAM2 fluorescence polarization; in the data active means inhibition above about 35%, passing the limit was not always enough;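 further: plate controls were DMSO wells with GST-MLLE for no effect and wells lacking GST-MLLE protein for full effect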
Active calls of the source: *; ? = inconclusive; / = not tested or not shown; + = active, no number. Rows were chosen to be rich in hits. Some 2.6% of all compounds tested hit in one or more screens of this group. Unless noted, how the calls were made is not given here.

SMILES	PABP FP inh	eIF4H inh	CRFBP-R2 block	PHOSPHO1 inh	MLLE-PAM2 inh
Cc1cc(=O)[nH]c(SCC(=O)NC(C)C2CC3CCC2C3)c1C#N (centres undefined)	78.7*	3.3*	5.7	1.1	-0.9
COc1cc(C(CCN2CCCCC2)c2c(OC)cc(OC)c3c(-c4ccccc4)cc(=O)oc23)cc(OC)c1OC (centres undefined)	-4.7	-11.3	-15.6	35.3	-9.1
Cc1cc(C)c(C#N)c(N2CCN(CCOc3ccc(Cl)cc3)CC2)n1	7.8	14.4	-16.9	2.2	6.2
O=C(N/N=C/c1cccc([N+](=O)[O-])c1)c1cccc(Br)c1	-0.1	9.0	9.8	-7.2	16.8
OC[C@@H]1CN(Cc2cccnc2)C[C@H](n2cnc3c(N4CCCC4)ncnc32)O1	/	/	/	/	-19.1
O=C(COc1ncnc2ccccc12)N1CCOCC1	-2.8	7.6	34.5	-5.4	-4.9
Cc1ccc(OCC(=O)NCCc2nc3ccccc3[nH]2)c(C)c1	-1.7	4.4	-69.5	61.2*	5.2
COc1cc(CNC(=O)c2ccccc2NC(=O)C2=C(C)OCCS2)cc(OC)c1OC	0.3	-9.1	-2.0	1.5	2.4
COC(=O)c1cnc(Nc2nc(C(N)Cc3ccccc3)cs2)nc1C(F)(F)F (centres undefined)	/	/	/	/	1.2
Cc1nc2c(C(=O)NCCC3=CCCCC3)c[nH]n2c(=O)c1Cl	6.3	6.2	11.1	81.6*	1.7
CCc1nc2c(OCCC3CCCCC3)cccn2c1N(C=O)Cc1ccccc1	/	/	/	/	20.5
CCOC(=O)c1c(S(=O)(=O)Nc2ccccc2OCC)c(C)n(C)c1C	1.6	-8.4	6.8	11.9	-2.4
CC1CN(c2nc3ccccc3nc2C(C#N)C(=O)NCc2ccc3c(c2)OCO3)CC(C)O1 (centres undefined)	94.5*	88.9	-7.0	10.4	-29.4
CCOC(=O)c1ccc(NC(=O)c2sc3nc4n(c(=O)c3c2C)CCC4)cc1	0.6	-10.4	-37.1	42.6	1.2
Cc1ccc(C(=O)N(Cc2sccc2C)C2CCS(=O)(=O)C2)cc1 (centres undefined)	7.2	-1.6	50.4*	12.5	8.2
Cc1cccc(C)c1N=Cc1c(C(F)(F)F)[nH][nH]c1=O	1.2	-4.3	1.9	44.0	-1.9
COc1ccc(Cl)cc1-c1cc(C(=O)N[C@H](C)c2ccccc2)[nH]n1	/	/	/	/	10.0
CCN(CC)CCCN1C(=O)C(O)=C(C(=O)c2ccc(C)o2)C1c1ccc(C)o1 (centres undefined)	120.4*	18.3	9.7	-0.8	0.1
Cc1ccc(NC(=O)COC(=O)CCc2ccc(S(=O)(=O)N3CCOCC3)cc2)cc1F	12.5	5.3	-8.6	36.0	1.6
CCc1nc2ccc(C(=O)N(C)CCN(C)C)cn2c1N(CC)C(=O)NCCc1ccccc1	/	/	/	/	-6.8
CC(C)c1nc(SCC(=O)Nc2ccc(N3CCOCC3)cc2)c2ccccc2n1	-1.4	-1.2	-4.3	-4.4	45.1*
CN(C)C(=O)COC(=O)c1ccccc1Sc1ccccc1C#N	0.5	-2.0	10.0	68.1*	23.1
C=CCNC(=S)N/N=C(\C)c1ccc(OC)cc1	6.3	8.5	-11.5	13.5	18.5
Cc1csc(N(C(=O)Cc2ccccc2F)c2ccccc2)n1	2.5	-6.8	-22.7	-26.5	11.3
Cn1c(N)c(C(=O)COC(=O)CNS(=O)(=O)c2ccc(Cl)c(Cl)c2)c(=O)n(C)c1=O	-4.5	2.1	64.5*	-0.9	-9.3
SMILES	PABP FP inh	eIF4H inh	CRFBP-R2 block	PHOSPHO1 inh	MLLE-PAM2 inh
CN(Cc1ccccc1)C(=O)C(=O)c1c[nH]c2ccccc12	/	/	26.2	/	2.8
Cc1cc2cc(CNC(=O)C(C)Oc3ccccc3)ccc2n1C (centres undefined)	24.1*	73.1	-18.3	17.7	26.0
NC(=O)COc1ccc(/C=N/NS(=O)(=O)c2ccccc2)cc1	0.2*	96.1	5.5	43.9	-36.7
O=C(N/N=C/c1cccc(F)c1)c1cc(-c2ccco2)nc2ccccc12	54.1*	83.8*	2.8	44.0	-18.2
S=C(c1ccc(-c2ccccc2Cl)o1)N1CCOCC1	17.1	11.9	-5.7	-8.4	40.5*
Cc1ccc(S(=O)(=O)n2nc(OC(=O)c3ccco3)cc2N)cc1	/	/	60.0*	/	3.0
O=C(CN1C(=O)S/C(=C/C=C/c2ccccc2)C1=O)Nc1ccc(C(=O)O)cc1	-6.6	0.3	-9.1	3.3	11.2
COc1cccc(C(O)c2nc(-c3ccccc3)cs2)c1 (centres undefined)	/	/	/	/	2.4
Cc1ccc(OCC(=O)N(Cc2cccs2)C2CCS(=O)(=O)C2)cc1 (centres undefined)	-4.8	-5.5	7.5	15.0	10.6
CCNc1cc2oc(=O)c(CN3CCOCC3)c(C)c2cc1C	?	?	19.8	-1.5	47.6*
CCc1nc2c(OCc3cccc(Cl)c3)cccn2c1N(C)C(=O)c1ccc(OC)cc1	/	/	/	/	14.8
COc1ccc(C2=Nc3cccc4cccc(c34)N2)cc1	22.0	78.1*	23.1	14.7	-2.9
Cc1nn(-c2ccccc2)c(N)c1Sc1ccc([N+](=O)[O-])cc1	19.6	-8.4	57.6*	6.0	18.5
CC(=O)NC(c1ccc(F)c(F)c1)c1nc(-c2cccc(C(C)C)c2)cs1 (centres undefined)	/	/	/	/	14.6
Cc1cc(C)cc(OCCCC(=O)O)c1	-3.9	-4.4	13.1	6.3	8.9
CC1CCCC(C)N1C(=O)CN1C(=O)NC2(CCCCCC2)C1=O (centres undefined)	/	/	-9.1	/	-2.2
COc1ccccc1-c1n[nH]c(=S)n1-c1ccccc1	-12.6	6.5	28.9	89.4*	3.2
CNc1nc(NC)nc(NNC(=O)c2ccccc2)n1	/	/	50.8*	/	-13.5
Cc1ccc2c(c1)N(C)/C(=C/c1cccc[n+]1CCO)S2	65.8*	-1.7	-5.0	21.6	-133.1
Cc1ccsc1/C=N/N=C/c1sccc1C	-0.9	-0.4	5.1	-13.0	-7.3
CC(C)C(=O)N[C@@H]1c2ccccc2CC[C@@H]1O	/	/	6.1	/	2.1
CCN(CC)c1ccc(N=Cc2ccccc2[N+](=O)[O-])cc1	-6.4	1.9	-5.1	-10.6	24.2
CS(=O)(=O)N1CCCCC1CCN1CCCCC1 (centres undefined)	/	/	6.1	/	-3.5
CCOc1ccc(S(=O)(=O)N2CCCCC2)c2ccccc12	-9.1	-2.8	15.3	-4.2	-6.0
CC(C)c1ccc(C2CC(=O)N3CN(C)CSC3=C2C#N)cc1 (centres undefined)	6.3	8.2	15.6	12.2	-1.6
O=C(N/C(=C\c1ccc(Cl)cc1)C(=O)N1CCOCC1)c1ccc([N+](=O)[O-])cc1	3.4	-4.9	-13.3	80.3*	-11.3
CC(=O)c1sc(N2CCOCC2)nc1-c1ccccc1	-7.4	-5.8	-4.3	-5.9	0.1
COc1ccc(NC(=O)c2ccccc2)c([N+](=O)[O-])c1	1.5*	?	8.7	-26.7	8.0
O=c1cc(CSc2nnc(-c3cccs3)n2Cc2ccccc2)nc2sc3ccccc3n12	16.9	45.8	7.3	69.4*	-104.2
CC(=O)c1ccc(OCc2nnn(CC(=O)NS(=O)(=O)c3ccc(C)cc3)c2-c2ccccc2)cc1	/	/	/	/	16.9
